The values that follow come from ChEMBL document CHEMBL4513216, “Probing the Open Global Health Chemical Diversity Library for Multistage-Active Starting Points for Next-Generation Antimalarials” (ACS Infect Dis, 2020).

In all, about 68,000 compounds went through this assay and about 2,700 (4%) showed an effect of 50% or more. The full list was thinned out, with strong results kept by preference.

The experiment deals with Plasmodium berghei. The experiment is described as follows: Screen against P. berghei liver stage (PbLuc), transformed with Luciferase, at 2uM. The settings on record: tested at 2 uM. It counts as functional, HepG2.
As for `O=C([C@H]1COC[C@H]2CN(C3CCCC3)C[C@H]21)N1CCCO1`, the INHIBITION is recorded as 0.13%. For the compound `O=C(NC1CCC(O)CC1)c1ccc2nc(-c3ccccc3)cn2c1` (stereo unspecified), the INHIBITION is on record as 2.17%. The result for `COc1ccc(C2=CCN(C(=O)C3CCC3)CC2)cc1` reads -17.31%; that for `O=C(COCC1CC1)N1CCCC(n2cccn2)C1` (stereo unspecified), -5.7%. As for `Cc1cc(N2CCC(O)(CN(C)C(=O)CCN)C2)c2cnccc2n1` (stereo unspecified), the INHIBITION is on record as -17.65%.

For `CC(C)C1CN(C(=O)Nc2cnn(CC(F)F)c2)CCO1` (stereo unspecified), the INHIBITION is given as -5.66%. Turning to `Cn1cc(CN2CCC3(CCN(c4cnn(C)c4)C3=O)C2)cn1` (stereo unspecified), the INHIBITION is given as 13.61%. Take `O=c1cc(N2CCNCC2)cnn1Cc1noc(C2CCCC2)n1`: the INHIBITION was 41.84%.

Turning to `CC(Cn1cncc1-c1cnn(Cc2ccccc2)c1)N1CCCCC1` (stereo unspecified), the INHIBITION is reported as -22.72%. In the case of `CCOc1cccc2c1OCC(C(=O)NS(=O)(=O)c1ccc(Br)s1)=C2`, the INHIBITION is -20.93%. For the compound `CC(C)(CCS(C)(=O)=O)CNc1ccc2ccc(F)cc2n1`, the INHIBITION turned out to be 50.93%. Regarding `COC(=O)c1cc2n(n1)CCCN(C(=O)Cc1c[nH]c3ccccc13)C2`, the INHIBITION is on record as 19.27%.

For `CCN(CC)CCN(C)c1nc(-c2ccc(Cl)cc2)nc2c1CNC2`, the INHIBITION amounted to 81.59%.

Turning to `CN(C)c1nccc(C2CCCN(C(=O)CO)C2)n1` (stereo unspecified), the INHIBITION is 1.13%.

On to `Cc1nc(CN2CCCC(Cn3cc(CCO)nn3)C2)c2ccccn12` (stereo unspecified), for which the INHIBITION was -27.82%.

Take `CC(CNC(=O)N1CCN(c2ncccn2)CC1)Cc1cccs1` (stereo unspecified): the INHIBITION stood at 5.82%.

On to `CN(C)C1COC2(CCN(S(=O)(=O)c3ccc(F)cc3)CC2)C1` (stereo unspecified), for which the INHIBITION is given as 42.4%. For `CCC(C)NC(=O)NCCCn1nc2ccccn2c1=O` (stereo unspecified), the INHIBITION is recorded as 55.7%. In the case of `O=C(Cn1cc(-n2cccc2)cn1)NCC1CCC1`, the INHIBITION is on record as -28.99%.

`Cc1nc(CN(C)C2CCCN(c3cccnn3)C2)no1` (stereo unspecified): the INHIBITION is 51.21%.

`COCCCN1CC2(CCN(Cc3cc(C(C)C)no3)CC2)CC1=O`: the INHIBITION is listed as -9.78%. The result for `COc1cc(C(=O)N(Cc2cnn(C)c2)C(C)C)ccc1C` reads 53.98%.

As for `CCc1sc(-c2nnc(CNCCn3cccn3)o2)cc1C`, the INHIBITION is on record as -19.27%.

For the compound `Cc1nn(C)c2nc(C3CC3)c(Cl)c(C(=O)O)c12`, the INHIBITION is recorded as 52.23%. For the compound `CS(=O)(=O)N[C@@H]1CCO[C@]2(CCN(C(=O)c3cnccn3)C2)C1`, the INHIBITION was 9.14%. Turning to `CCCc1nnc2sc(CC3CN(Cc4ccccc4)CCO3)nn12` (stereo unspecified), the INHIBITION is recorded as 51.43%. The result for `CCNC(=O)O[C@H]1COCCN(c2nc3ccccc3s2)C1` reads 29.85%. As to `CCCc1cc(CN(C)C2CC(C)(C)NC(C)(C)C2)n[nH]1`, the INHIBITION was determined as 62.51%. For the compound `CCCS(=O)(=O)N1C[C@@H]2C[C@H](C(=O)N3CCN(C)CC3)[C@H](C1)O2`, the INHIBITION came to 72.68%. The figure for `COCCN1C(=O)[C@]2(CC[C@@H]3CN(C(=O)NC(C)C)C[C@@H]32)N=C1C` is 16.91%; for `CC(C)n1nc(CNc2ncccn2)c2c1CN(C1CCOCC1)CC2` it is 38.49%. Regarding `CCN1CCCC1CNC(=O)c1cc(COc2cccc(F)c2)[nH]n1` (stereo unspecified), the INHIBITION is 21.67%.

Regarding `CCc1nc(CN2CCCC(NCc3cc(C)no3)C2)no1` (stereo unspecified), the INHIBITION is on record as -2.1%.

Consider `CCC(=O)N1CCC2(CC1)CC(CC(=O)N(C)C)c1ccc(F)cc12` (stereo unspecified), for which the INHIBITION is -0.45%. Turning to `CC(NC(=O)N1CCN(c2ccccc2)CC1)c1nncn1C` (stereo unspecified), the INHIBITION is reported as 50.72%. Consider `Cc1nc2c(c(Nc3ccccn3)n1)CN(S(C)(=O)=O)CC2`, for which the INHIBITION is listed as -48.89%. The result for `O=C(N[C@@H]1CN(CC2CC2)[C@@H]2CCCO[C@@H]21)c1cscn1` reads 17.24%. With `CN(C(=O)c1cccc(NCc2cccs2)c1)C(C1CC1)C1CC1`, the INHIBITION is listed as 29.41%.

Regarding `O=C(Cc1ccccn1)N1CCC2(CCCN(CC3CCOCC3)C2)C1` (stereo unspecified), the INHIBITION is -16.36%. The result for `O=C(OC1CCC1)c1ncccc1C(F)(F)F` reads 46.63%; that for `CSCCC(Nc1nc(C)cc(C)n1)C(=O)NCC1CCOCC1` (stereo unspecified), 0.62%. Take `Cc1cc(C)cc(CN2CCC3(CC2)CC(Nc2ncccn2)CO3)c1` (stereo unspecified): the INHIBITION amounted to 24.43%. Regarding `COc1cc(NCCNC(=O)c2ccc3[nH]ccc3c2)cc(OC)c1`, the INHIBITION is on record as 57.75%. The figure for `O=C(CCCc1nnc(-c2ccccc2)o1)N1CCN(C2CC2)CC1` is 21.64%; for `O=C(c1ccco1)N1CCCC1C1CCN(Cc2ccccc2)CC1` (stereo unspecified) it is 3%; for `CC(CCN1CCOCC1)NC(=O)c1cccc(C(F)(F)F)c1F` (stereo unspecified) it is 18.37%. For the compound `COCC(=O)N1CCN(C(=O)c2cccs2)[C@@H](C(=O)OC)C1`, the INHIBITION is on record as -19.02%. Turning to `Cc1cc(C2CCCN2C(=O)CN2C(=O)OC(C)(C)C2=O)on1` (stereo unspecified), the INHIBITION came to 40.83%. On to `CC(C)C(Sc1ccccc1)C(=O)N(C)Cc1nnc2n1CCC2` (stereo unspecified), for which the INHIBITION is recorded as 64.39%. Regarding `CC(C)C(=O)N1CCC(CNc2nc(C(C)C)nc3c2cnn3C)CC1`, the INHIBITION is on record as 19.12%. The figure for `CCS(=O)(=O)CCCN1CCSCC1c1ccc(Cl)cc1` (stereo unspecified) is 52.98%; for `Cc1cccc(CN2C(=O)C[C@H]3[C@@H]2CCN3Cc2cccs2)n1` it is 63.06%; for `CCCOc1cc(CNC(=O)Nc2ccc(C)cc2)ccn1` it is 5.88%.

Take `COC(=O)CC(NC(=O)CCn1cccn1)c1ccc(C)cc1` (stereo unspecified): the INHIBITION worked out at 60.13%. Take `O=C(CCCN1CCCCC1)N1CCN(C(=O)c2ccc[nH]2)CC1`: the INHIBITION came to 2.7%. The figure for `CC(C)COC(C)C(=O)NCCNC(=O)C(C)C` (stereo unspecified) is 31.96%; for `COC1COC2(CCN(Cc3ccc4ccccc4n3)CC2)C1` (stereo unspecified) it is -0.18%. Consider `O=c1c(-c2ccnc(NC3CCCCC3)n2)cnc2sc(Cl)cn12`, for which the INHIBITION is 10.83%. The figure for `N#Cc1ccc(OCC(O)CN2CCN(c3nccs3)CC2)cc1` (stereo unspecified) is 2.2%; for `c1coc(CN2C[C@@H]3OCCN(CC4CCCO4)[C@@H]3C2)c1` (stereo partly specified) it is -44.46%; for `CCCc1cc(C(=O)N2CCC3(CC2)CN(CCN(C)C)C(=O)O3)no1` it is 28.73%. As to `Fc1cnc(N2C[C@H]3CCC[C@@]3(COc3ccccn3)C2)nc1`, the INHIBITION is recorded as -27.16%. Regarding `O=C(CC1CNCCO1)N1CCC(c2cc(N3CCCC3)ncn2)CC1` (stereo unspecified), the INHIBITION is 48.93%. The result for `COCCN1C(=O)CC[C@@H]2[C@H]1CCN2Cc1ccc(C)s1` reads 10.17%. The result for `Cc1nc(COc2ccc(N(C)S(C)(=O)=O)cc2)sc1C` reads -26.08%; that for `CSCC(=O)N[C@H]1CN(CC2CCOCC2)C[C@@H]1c1ccccc1`, 37.15%.

Regarding `Cc1cnc(N2CCc3c(CNc4ccnc(C)n4)cncc3C2)nc1`, the INHIBITION is listed as -25.4%.

With `Cc1cc(NC(=O)C(C)Nc2cccc(COCc3ccco3)c2)no1` (stereo unspecified), the INHIBITION is on record as 21.57%. For `CN(Cc1cc2n(n1)CCN(C(=O)[C@H]1CCCO1)C2)Cc1nccs1`, the INHIBITION amounted to 24.08%. Consider `COc1ccc(NC(=O)C2CC2)cc1OCc1cccnc1`, for which the INHIBITION turned out to be 21.24%.

As to `Cc1cc(C)n(CCCC(=O)N2CCc3ncc(Cl)cc3C2)n1`, the INHIBITION stood at 51.99%.
